Each structure is given as a SMILES string. Several values for one entry are separate records, joined by “and”; a condition that tells them apart may be missing. Identical values can stand only once. ± gives the standard deviation of the averaged measurements. Whole data set: some 3,800 compounds, median “cell shape (eccentricity) Z-score vs DMSO control” near 1.1, cut for the lowest 2% near -4.7. Many of the other results were omitted from the sample, so the lowest values are more common in it than they were.

This assay has as its system human monocyte-derived macrophages (M0). As to the kind of experiment: cell shape (eccentricity) Z-score vs DMSO control; higher = more elongated, M2-like morphology. The settings on record: 20 µM; 24 h; macrophage state: M0 (M-CSF).
As for `COc1cc2c(c(OC)c1)C(=O)OC(C)C2` (configuration not stated), the “cell shape (Z-score)” value amounted to -2.38.

`COC(=O)C1=CO[C@@H](O[C@@H]2O[C@H](CO)[C@@H](O)[C@H](O)[C@H]2O)[C@H]2[C@@H]1C=CC21C=C([C@H](C)O)C(=O)O1` (some centres not stated): the “cell shape (Z-score)” value was 2.96.

As to `N=C(N)Nc1ccc(Cl)cc1`, the “cell shape (Z-score)” value worked out at 0.554.

Take `OCC(O)CN1CCN(c2ccccc2)CC1` (configuration not stated): the “cell shape (Z-score)” value came out at 2.29.

As to `CC(=O)O[C@@H]1CC2C(C)(C)C(=O)CC[C@]2(C)C2CC[C@@]3(C)[C@H](c4ccoc4)OC(=O)C4OC43[C@@]21C` (some centres not stated), the “cell shape (Z-score)” value is -5.48.

On to `C#CC1(OCC(O)CN2CCN(c3cccc(C(F)(F)F)c3)CC2)CCCCC1` (configuration not stated), for which the “cell shape (Z-score)” value was -7.88.

Regarding `COc1cc2c(c(OC)c1OC)-c1cc3c(cc1C[C@H]1C(=O)OC[C@@H]1C2)OCO3`, the “cell shape (Z-score)” value was 0.816.

For the molecule `CCCCCCCCCCCCCCCCCCc1ccc(C(=O)C=CC(=O)O)cc1`, the “cell shape (Z-score)” value was 0.47.

`Cc1ccccc1NC(=N)Nc1ccccc1C`: the “cell shape (Z-score)” value was determined as 2.28.

In the case of `C=C1CC(O)C2C(=C)C(=O)OC2C2C(=C)C(OC3OC(CO)C(O)C(OC(=O)/C=C/c4ccc(O)c(O)c4)C3O)CC12` (configuration not stated), the “cell shape (Z-score)” value is -1.95.

`COC1=C(N)C(=O)c2nc(-c3nc(C(=O)O)c(C)c(-c4ccc(OC)c(OC)c4O)c3N)ccc2C1=O`: the “cell shape (Z-score)” value came out at 0.0737.

For `O=C(c1ccc(Nc2nccc(-c3cc4ccccc4s3)n2)cc1)N1CCC(N2CCCC2)CC1`, the “cell shape (Z-score)” value was -4.98.

With `COc1cc2nc(N3CCCN(C)CC3)nc(NC3CCN(Cc4ccccc4)CC3)c2cc1OC`, the “cell shape (Z-score)” value came to 3.25.

As for `C=C1CC[C@@H]2[C@](C)(CO)[C@H](O)CC[C@@]2(C)[C@@H]1CC(O)C1=CCOC1=O` (some centres not stated), the “cell shape (Z-score)” value is -2.2 ± 3.4.

For the molecule `CC(/C=C/C1(O)C(C)CC(O)CC1(C)C)OC1OC(CO)C(O)C(O)C1O` (configuration not stated), the “cell shape (Z-score)” value is 0.819.

Turning to `COc1ccc(C2Oc3cc(OC)ccc3CC2O)cc1` (configuration not stated), the “cell shape (Z-score)” value came out at 1.66 ± 1.2.

For `CCN(CC)CCNC(=O)c1c(C)[nH]c(/C=C2\C(=O)Nc3ccc(F)cc32)c1C`, the “cell shape (Z-score)” value was 10.3 and 12.2.

With `CCC[C@@H]1C[C@@H](C(=O)NC(C(C)Cl)C2O[C@H](SC)[C@H](O)[C@@H](O)[C@H]2O)N(C)C1` (some centres not stated), the “cell shape (Z-score)” value worked out at 3.16.

For `CC(=O)O[C@@H]1CC2C(C)(C)C(=O)C3OC3[C@]2(C)C2CC[C@@]3(C)[C@H](c4ccoc4)OC(=O)C4OC43[C@@]21C` (some centres not stated), the “cell shape (Z-score)” value was -1.17.

For the molecule `O=C(CCCN1CCC(O)(c2cccc(C(F)(F)F)c2)CC1)c1ccc(F)cc1`, the “cell shape (Z-score)” value stood at -0.261.

Turning to `CCN(CC)CCOc1ccc2c(c1)C(=O)c1cc(OCCN(CC)CC)ccc1-2`, the “cell shape (Z-score)” value is 11.9.

`CC(Nc1nc(N2CCCC2)nc2ccccc12)c1ccccc1` (configuration not stated): the “cell shape (Z-score)” value is -7.72.

As for `Cc1cccc(C)c1NC(=O)C[N+](C)(C)C`, the “cell shape (Z-score)” value is -4.98.

As for `CC1(C)CC[C@]2(C(=O)O[C@@H]3O[C@H](CO)[C@@H](O)[C@H](O)[C@H]3O)CC[C@]3(C)C(=CCC4[C@@]5(C)C[C@@H](O)[C@H](O)[C@@](C)(CO)C5[C@H](O)C[C@]43C)C2C1` (some centres not stated), the “cell shape (Z-score)” value is 4.82 ± 3.7.

Take `CCCC(=O)Nc1ccc(OCC(O)CNC(C)C)c(C(C)=O)c1` (configuration not stated): the “cell shape (Z-score)” value was determined as 1.65.

`Cc1noc(NS(=O)(=O)c2ccc(N)cc2)c1C`: the “cell shape (Z-score)” value was 2.76.

Turning to `O=C(O)CN1C(=O)c2cccc3cccc(c23)C1=O`, the “cell shape (Z-score)” value was -6.86.

As for `C[C@@H]1CN(CC(=O)Nc2ccc3c(c2)Cc2cccc(-c4cc(=O)cc(N5CCOCC5)o4)c2S3)C[C@H](C)O1`, the “cell shape (Z-score)” value was 4.22.

With `COc1cc2c(c(OC)c1OC)C[C@H]1COC(=O)[C@@H]1Cc1c-2cc(OC)c(OC)c1OC`, the “cell shape (Z-score)” value is -9.6.

Consider `O=C(CCCc1ccc(-c2ccccc2F)cc1)Nc1ccc(O)cc1`, for which the “cell shape (Z-score)” value was -4.74.

As for `CC(=O)O[C@H]1C[C@@H](O)C(C)(C)C2C[C@@H](OC(C)=O)[C@]3(C)C(CC[C@@]4(C)[C@H](c5ccoc5)OC(=O)C5OC543)[C@]21C` (some centres not stated), the “cell shape (Z-score)” value was determined as -2.78.

As for `C[C@@H](NC(=O)/C(C#N)=C\c1ccc(O)c(O)c1)c1ccccc1`, the “cell shape (Z-score)” value turned out to be 0.038.

In the case of `CC(=O)O[C@@H]1CC2C(C)(C)C(=O)C=C[C@]2(C)C2CC[C@@]3(C)[C@H](c4ccoc4)OC(=O)[C@H]4O[C@]43[C@@]21C` (some centres not stated), the “cell shape (Z-score)” value was -4.89.

In the case of `O=C(/C=C/c1ccc(O)cc1)CC(=O)/C=C/c1ccc(O)cc1`, the “cell shape (Z-score)” value was determined as -1.34.

Turning to `COc1ccnc(CS(=O)c2nc3cc(OC(F)F)ccc3[nH]2)c1OC` (configuration not stated), the “cell shape (Z-score)” value is -1.46.

`CCN1C(=CC=Cc2ccc3ccccc3[n+]2CC)C=Cc2ccccc21`: the “cell shape (Z-score)” value was -7.46.

For the molecule `C[C@H]1CN([C@@H](C)CO)S(=O)(=O)c2ccc(C#Cc3ccccc3F)cc2O[C@H]1CN(C)C(=O)Cc1ccncc1`, the “cell shape (Z-score)” value was found to be 2.68.

In the case of `C[C@@H](C1=C(CCN(C)C)Cc2ccccc21)c1ccccn1`, the “cell shape (Z-score)” value is 1.35.

Regarding `CCC1(c2ncc[nH]2)Cc2ccccc2O1` (configuration not stated), the “cell shape (Z-score)” value was determined as 1.92.

In the case of `CC(=O)Nc1ccc(C(=O)Nc2ccccc2N)cc1`, the “cell shape (Z-score)” value stood at -3.16 ± 2.7.

With `Cc1cccc(-c2[nH]c(C(C)(C)C)nc2-c2ccc3nccnc3c2)n1`, the “cell shape (Z-score)” value was 4.84.

`C[C@@](Cc1ccc(O)c(O)c1)(NN)C(=O)O`: the “cell shape (Z-score)” value came to 1.55.

`C[C@@H](Oc1cc(-n2cnc3ccc(CN4CCN(C)CC4)cc32)sc1C(N)=O)c1ccccc1C(F)(F)F`: the “cell shape (Z-score)” value was 3.02.

For the molecule `O=c1c(OC2OC(CO)C(O)C(O)C2OC2OC(CO)C(O)C(O)C2O)c(-c2ccc(O)cc2)oc2cc(O)cc(O)c12` (configuration not stated), the “cell shape (Z-score)” value was 0.138 ± 1.7.

Turning to `CC1(C)CCC(C)(C)c2cc([C@@H](O)C(=O)Nc3ccc(C(=O)O)cc3F)ccc21`, the “cell shape (Z-score)” value was 5.37.

Regarding `CO[C@@]12[C@H](COC(N)=O)C3=C(C(=O)C(C)=C(N)C3=O)N1C[C@@H]1N[C@@H]12`, the “cell shape (Z-score)” value was -1.43 ± 4.

Take `CC1OC(OC2C(O)C(CO)OC(O[C@H]3CC[C@@]4(C)C(CC[C@]5(C)C4CC=C4C6CC(C)(C)CC[C@]6(C(=O)OC6OCC(OC7OCC(O)C(O)C7O)C(O)C6O)CC[C@]45C)C3(C)C)C2O)C(O)C(OC2OCC(O)(CO)C2O)C1O` (some centres not stated): the “cell shape (Z-score)” value was -0.504.

On to `C[C@@H]1O[C@@H](O[C@H]2[C@H](OC(=O)[C@]34CCC(C)(C)C[C@H]3C3=CCC5[C@@]6(C)C[C@H](O)[C@H](O[C@@H]7O[C@H](C(=O)O)[C@@H](O)[C@H](O)[C@H]7O)[C@@](C)(CO)C6[C@H](O)C[C@@]5(C)[C@]3(C)C[C@H]4O)O[C@@H](CO)[C@@H]2O)[C@H](O)[C@H](O)[C@H]1O[C@@H]1OC[C@@H](O)[C@H](O[C@H]2OC[C@](O)(CO)[C@H]2O)[C@H]1O` (some centres not stated), for which the “cell shape (Z-score)” value was -10.1.

`Cc1ccc(O)c(N=Nc2ccccc2)n1`: the “cell shape (Z-score)” value is -7.89.

As for `CN(C)CCCSC(=N)N`, the “cell shape (Z-score)” value is 0.27.

`CCCn1c(=O)c(C)cn2nc(N)nc12`: the “cell shape (Z-score)” value was 3.53.

For the molecule `Cc1ccc2ccc3ccc(C)nc3c2n1`, the “cell shape (Z-score)” value worked out at 3.48.

Source of the values: the supplement of paper PMC7858590.
